From PubChem BioAssay (NCI)
This is part of a sample that, as a whole, favours compounds with a hit. Of some 83,000 tested, about 20% had one in any assay.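 Single-concentration screen, 48 h exposure, 96-well plates. Endpoint: percent growth. Below 10 = active.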 Values without a mark were called inactive. Calls of active or inactive are those of the source.

Tests used:
Experiment in all cases: NCI-60 one-dose screen, 48 h (100 = growth as untreated, 0 = no growth, -100 = all killed)
Details in all cases: 10 µM unless noted
SK-MEL-2 melanoma = tested on: SK-MEL-2 melanoma
EKVX NSCLC = tested on: EKVX NSCLC
SN12C renal = tested on: SN12C renal
UO-31 renal = tested on: UO-31 renal
ACHN renal = tested on: ACHN renal
CAKI-1 renal = tested on: CAKI-1 renal
A498 renal = tested on: A498 renal
CCRF-CEM leukemia = tested on: CCRF-CEM leukemia
MOLT-4 leukemia = tested on: MOLT-4 leukemia
TK-10 renal = tested on: TK-10 renal

Row | Structure (SMILES) | growth (SK-MEL-2 melanoma) | growth (EKVX NSCLC) | growth (SN12C renal) | growth (UO-31 renal) | growth (ACHN renal) | growth (CAKI-1 renal) | growth (A498 renal) | growth (CCRF-CEM leukemia) | growth (MOLT-4 leukemia) | growth (TK-10 renal)
1 | CSc1nc2nc3c(c(-c4ccc(C)cc4)c2c(=O)[nH]1)CN(C)C/C3=C\c1ccc(C)cc1 | 112% | 83.5% | 102% | 86.1% | 94.9% | 93.7% | 85.6% | 85.2% | 87.2% | 
2 | CC(C)Sc1nc(-c2ccc(Br)cc2)c(C#N)c(N2CCCCC2)n1 | 108% | 93.3% | 94.3% | 95.3% | 101% | 95.9% | 83.8% | 95.2% | 110% | 
3 | CCN1CC2=C(Nc3nc(SC)[nH]c(=O)c3C2c2cc(OC)c(OC)c(OC)c2)/C(=C/c2cc(OC)c(OC)c(OC)c2)C1 (stereo unspecified) | 117% | 87.3% | 95.9% | 106% | 87.9% | 108% | 104% | 84.7% | 82.5% | 
4 | OCCN1CCN(CCCN2c3ccccc3Sc3ccc(C(F)(F)F)cc32)CC1 | 8.96% (active) | 47.2% | 43.6% | 32.5% |  | 25.7% | 44.5% | 29.7% | -16% (active) | 4.29% (active)
5 | O=c1c2c(=NCCCN3CCCC3)cc3c(=O)n(CCCN4CCCC4)c(=O)c4c(NCCCN5CCCC5)cc(c(O)n1CCCN1CCCC1)c2c4-3 | 1.12% (active) | -17.2% (active) | 10.3% | -34.9% (active) | -31.2% (active) | 14.4% | -67.3% (active) | 10.1% | 16.5% | 
6 | CC12CCC3C(=CCc4cc(O)ccc43)C1CCC2=O (stereo unspecified) | 119% | 72.3% | 97.5% | 76% | 93.1% | 92.6% | 102% | 95.5% | 85.4% | 
7 | COc1cc(/C=C\C(C)=N\Nc2ccccc2)ccc1O | 92.5% | 94.1% | 92.6% | 66% | 97.6% | 82.3% | 110% | 30.7% | 70.9% | 
8 | NS(=O)(=O)c1cc2c(cc1Cl)NC=NS2(=O)=O | 103% | 107% | 100% | 82.1% | 98.9% | 96.3% | 110% | 97.6% | 103% | 
9 | N#CSCC1CC(O)(c2ccccc2)C(c2ccccc2)C(c2ccc(Cl)cc2)O1 (stereo unspecified) | -42.7% (active) | -40% (active) | -91.9% (active) | -93.1% (active) | -71.6% (active) | -67.1% (active) | 6.8% (active) | 10.2% | -10% (active) | 
10 | CCCCc1ccc(C(N)=O)nc1 | 96% | 100% | 98.7% | 88.7% | 98.8% | 102% | -4.32% (active) | 92% | 101% | 
11 | CCOc1nc(-c2ccco2)n2nc(-c3ccco3)cc2n1 | 117% | 95% | 104% | 91.1% | 95.5% | 95.9% | 83.5% | 102% | 114% | 
12 | CCN(Cc1cccc(S(=O)(=O)[O-])c1)c1ccc(C(=C2C=CC(=[N+](CC)Cc3cccc(S(=O)(=O)O)c3)C=C2)c2ccccc2S(=O)(=O)O)cc1 | 115% | 94.1% | 109% | 85.9% | 104% | 96.7% | 134% | 95.3% | 96.5% | 
13 | C[N+]1(C)C2CC[C@@H]1CC(OC(=O)C(O)c1ccccc1)C2 (stereo partly specified) | 150% | 99.4% | 87.3% | 85.3% | 106% | 84.1% | 109% | 93.1% | 126% | 
14 | COc1cc(/C=C2\CN(C)CC3=C2Nc2nc(SC)[nH]c(=O)c2C3c2cc(OC)c(OC)c(OC)c2)cc(OC)c1OC (stereo unspecified) | 71.8% | 83.7% | 24.2% | 52.4% | 39.2% | 14.5% | 95.9% | -0.341% (active) | 0.96% (active) | 
15 | O=C1CSC(c2ccccc2Cl)N1c1nnc(Cn2nnc3ccccc32)o1 (stereo unspecified) | 91.7% | 75% | 87.4% | 66.3% | 83.6% | 40.6% | 50.2% | 85.6% | 73.4% | 
16 | C[C@H]1c2cccc(O)c2C(O)=C2C(=O)[C@]3(O)C(O)=C(C(N)=O)C(=O)[C@@H](N(C)C)[C@@H]3[C@@H](O)[C@@H]21 | 56.1% | 46.7% | 53.6% | 32.6% | 27.1% | 14% | 59.9% | 39.1% | 51.5% | 
17 | O=CN1N=C(c2ccc(Nc3ccnc4cc(Cl)ccc34)cc2)CC1c1ccc(Cl)cc1 (stereo unspecified) | 52.1% | 40.5% | 36.1% | 20.6% | 27.9% | 39.4% | 34.6% | 6.48% (active) | 7.23% (active) | 
18 | CCSc1nc(-c2cccs2)n2nc(-c3ccco3)cc2n1 | 105% | 81.3% | 89.7% | 79.7% | 94.1% | 86.3% | 94.4% | 88.7% | 115% | 
19 | CCSc1nc(-c2ccco2)n2nc(-c3ccco3)cc2n1 | 129% | 76.1% | 95.8% | 72.4% | 88.8% | 84.3% | 91.7% | 86.7% | 118% | 
20 | Cc1ccc(-c2cc(-c3ccccc3)n(-c3ccccc3)n2)cc1 | 74.6% | 98.6% | 107% | 79.1% | 95.3% | 94.5% | 92.1% | 84.9% | 81.5% | 
21 | CCOC(=O)CCC(=O)O[C@H]1[C@H](O[C@@H]2[C@@H](C)[C@H](O[C@H]3C[C@@](C)(OC)[C@@H](O)[C@H](C)O3)[C@@H](C)C(=O)O[C@H](CC)[C@@](C)(O)[C@H](O)[C@@H](C)C(=O)[C@H](C)C[C@@]2(C)O)O[C@H](C)C[C@@H]1N(C)C | 121% | 100% | 101% | 67.7% | 96.4% | 93.2% | 120% | 91.4% | 94.2% | 
22 | C[C@H]1O[C@@H](O[C@H]2[C@@H](O)C[C@H](O[C@H]3[C@@H](O)C[C@H](O[C@H]4CC[C@]5(C)C6CC[C@]7(C)[C@@H](C8=CC(=O)OC8)CC[C@]7(O)C6CC[C@@H]5C4)O[C@@H]3C)O[C@@H]2C)C[C@H](O)[C@@H]1O (stereo partly specified) | -68.5% (active) | -98.4% (active) | -52.4% (active) | -90.4% (active) | -68% (active) | -92.6% (active) | -28.5% (active) | -58.6% (active) | -36.9% (active) | 
23 | O=c1oc2c(cc1-c1ccc([N+](=O)[O-])cc1)C(O)Oc1ccccc1-2 (stereo unspecified) | 71.6% | 80.7% | 98.4% | 74.5% | 103% | 78.2% | 84.8% | 62.5% | 63.6% | 
24 | CSc1nc(Nc2ccc(S(=O)(=O)Nc3ccon3)cc2)c(C#N)c(-c2ccc(Cl)cc2)n1 | 99.3% | 98.5% | 108% | 86% | 90.2% | 102% | 93.3% | 6.79% (active) | -20.8% (active) | 
25 | CC[C@H]1CN2CCc3cc(OC)c(OC)cc3C2C[C@@H]1CC1NCCc2cc(OC)c(OC)cc21 (stereo partly specified) | -70.5% (active) | -27.4% (active) | -13.1% (active) | -37.9% (active) | -16.5% (active) | -34.3% (active) | -49.9% (active) | -18% (active) | -13.1% (active) | 
26 | CCSCC1CC(O)(c2ccccc2)C(c2ccccc2)C(c2ccc(Cl)cc2)O1 (stereo unspecified) | 16.9% | -4.64% (active) | -49.9% (active) | 11.9% | 22.8% | -51.3% (active) | -13.3% (active) | 13.3% |  | 
27 | CC(C)CC1NC(=O)C(CCCN)NC(=O)C(C(C)C)NC(=O)C2CCCN2C(=O)C(Cc2ccccc2)NC(=O)C(CC(C)C)NC(=O)C(CCCN)NC(=O)C(C(C)C)NC(=O)C2CCCN2C(=O)C(Cc2ccccc2)NC1=O (stereo unspecified) | -94% (active) | -87.3% (active) | -82.2% (active) | -20% (active) | -19.8% (active) | -14.8% (active) | -70.1% (active) | -59.3% (active) | -51.3% (active) | 
28 | OC(c1ccccc1)C(NCc1ccccc1)c1ccccc1 (stereo unspecified) | 120% | 86% | 104% | 92% | 99.5% | 62.8% | 87.7% | 97.3% | 100% | 
